In PubChem BioAssay (NCI) one finds growth data, which are given here for 15 molecules.

The panel holds about 83,000 compounds, 20% with a hit somewhere; the sample as a whole holds those more often.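 Method: cells in 96-well plates; compound added at one concentration; 48 h incubation; percent growth measured; values under 10 scored active.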 Unmarked numbers belong to inactive results. Active and inactive are the calls of the source.

Among the test systems are RPMI-8226 leukemia; OVCAR-8 ovarian; OVCAR-5 ovarian; OVCAR-4 ovarian; SK-OV-3 ovarian; IGROV1 ovarian; OVCAR-3 ovarian; HS 578T breast; NCI/ADR-RES ovarian; T-47D breast.
Assay in all cases: NCI-60 one-dose screen, 48 h (100 = growth as untreated, 0 = no growth, -100 = all killed)
What all share (conditions): 10 µM

On to `Cc1[nH]nc2c1C(c1cnn(C)c1)C(C#N)=C(N)O2` (configuration not stated), for which the growth in the test with RPMI-8226 leukemia was 99.3%; in the test with OVCAR-8 ovarian it was 99.8%; in the test with OVCAR-5 ovarian, 109%; in the test with OVCAR-4 ovarian, 101%; in the test on SK-OV-3 ovarian, 103%; with IGROV1 ovarian it was 106%. Moreover, the growth with OVCAR-3 ovarian is 106%; in the test with HS 578T breast, 104%; with NCI/ADR-RES ovarian it was 108%; in the test with T-47D breast it was 96.4%.

As for `CCN1CCC2(CC1)OC(c1ccccc1)C(c1ccccc1)O2` (configuration not stated), the growth is 101% in the test on RPMI-8226 leukemia; 106% in the test with OVCAR-8 ovarian; 95.4% with OVCAR-5 ovarian; 110% with OVCAR-4 ovarian; 121% in the test with SK-OV-3 ovarian; 144% in the test on IGROV1 ovarian. The growth was 114% in the test on OVCAR-3 ovarian, 115% with HS 578T breast, 107% in the test on NCI/ADR-RES ovarian and 103% in the test with T-47D breast.

Regarding `CCCCCCN(CCCCCC)CC(O)c1ccc2c3c(cccc13)CC2` (configuration not stated), the growth in the test on RPMI-8226 leukemia is 27.5%; in the test on OVCAR-8 ovarian, 68.4%; with OVCAR-5 ovarian it was 48.9%; in the test with OVCAR-4 ovarian, 72.4%; in the test with SK-OV-3 ovarian it was 69.9%; with IGROV1 ovarian, 39.4%. Further, the growth was 80.6% in the test on OVCAR-3 ovarian, 69.1% with HS 578T breast, 56.5% with NCI/ADR-RES ovarian and 30.2% in the test with T-47D breast.

Take `O=C1/C(=C\c2cn(C(=O)c3ccc(Cl)cc3)c3ccccc23)c2ccccc2N1C(=O)c1ccc(Cl)cc1`: the growth with RPMI-8226 leukemia is 57.5%; in the test on OVCAR-8 ovarian, 78.7%; in the test with OVCAR-5 ovarian, 115%; with OVCAR-4 ovarian, 72%; with SK-OV-3 ovarian, 77%; with IGROV1 ovarian, 80%. The growth is 84.3% with OVCAR-3 ovarian, 83.4% with NCI/ADR-RES ovarian and 61.7% with T-47D breast.

`N=c1nc(N)ncn1-c1ccccc1`: the growth with RPMI-8226 leukemia is 97.7%; in the test on OVCAR-8 ovarian it was 99.5%; in the test with OVCAR-5 ovarian, 95%; with OVCAR-4 ovarian it was 100%; in the test on SK-OV-3 ovarian, 96.3%; in the test on IGROV1 ovarian, 104%. The growth in the test with OVCAR-3 ovarian was 116%; with HS 578T breast it was 101%; with T-47D breast it was 86.5%.

Take `COc1cc2cc3c(nc2cc1OC)CCN3Cc1ccc(NC(=O)Nc2cc(C(F)(F)F)cc(C(F)(F)F)c2)cc1`: the growth was 54.2% in the test with RPMI-8226 leukemia; 61.7% in the test on OVCAR-8 ovarian; 92.6% in the test with OVCAR-5 ovarian; 80.5% in the test with OVCAR-4 ovarian; 95.2% with SK-OV-3 ovarian; 84.3% with IGROV1 ovarian. Also, the growth in the test on OVCAR-3 ovarian was 51.6%; in the test on NCI/ADR-RES ovarian, 60.5%; in the test with T-47D breast, 71.5%.

In the case of `O=C(CC(c1ccccc1)N1CCOCC1)c1ccccc1` (configuration not stated), the growth was 5.15% (active) in the test on RPMI-8226 leukemia; 96.6% with OVCAR-8 ovarian; 79.3% in the test with OVCAR-5 ovarian; 98.3% with OVCAR-4 ovarian; 104% with SK-OV-3 ovarian; 97.4% in the test with IGROV1 ovarian. The growth in the test with OVCAR-3 ovarian is 94.7%; with NCI/ADR-RES ovarian it was 91.2%; with T-47D breast it was 72%.

Regarding `CC(=O)CSC(C)=O`, the growth with RPMI-8226 leukemia is 93.2%; in the test on OVCAR-8 ovarian, 108%; in the test with OVCAR-5 ovarian, 106%; in the test with OVCAR-4 ovarian, 98%; in the test with SK-OV-3 ovarian, 110%; in the test on IGROV1 ovarian it was 99.2%. Also, the growth in the test with OVCAR-3 ovarian was 115%; in the test with NCI/ADR-RES ovarian, 111%; in the test with T-47D breast, 103%.

For `O=C(CSSCC(=O)c1ccc(Cl)cc1)c1ccc(Cl)cc1`, the growth in the test with RPMI-8226 leukemia was 24.9%; with OVCAR-8 ovarian, 47.8%; in the test with OVCAR-5 ovarian, 60.1%; in the test with OVCAR-4 ovarian, 85.8%; with SK-OV-3 ovarian, 60%; with IGROV1 ovarian it was 78.9%. Also, the growth in the test on OVCAR-3 ovarian is 78.4%; in the test on NCI/ADR-RES ovarian, -13% (active); in the test on T-47D breast, 74.8%.

In the case of `COc1ccc(-c2nc3sccn3c2-c2nc3c([nH]2)C(=O)c2ccccc2C3=O)cc1`, the growth in the test on RPMI-8226 leukemia was 74.7%; in the test on OVCAR-8 ovarian it was 96.2%; with OVCAR-5 ovarian, 89.8%; with OVCAR-4 ovarian, 84.1%; in the test on SK-OV-3 ovarian it was 109%; with IGROV1 ovarian it was 105%. The results for the growth with OVCAR-3 ovarian, in the test on NCI/ADR-RES ovarian and with T-47D breast were 114%, 86.5% and 72%, respectively.

As to `CCC1(C(C)C)NC(=O)NC1=O` (configuration not stated), the growth was 91.8% in the test on RPMI-8226 leukemia; 104% in the test with OVCAR-8 ovarian; 89.3% in the test with OVCAR-5 ovarian; 103% in the test on OVCAR-4 ovarian; 107% with SK-OV-3 ovarian; 112% in the test with IGROV1 ovarian. Moreover, the growth was 115% in the test on OVCAR-3 ovarian, 99.5% with NCI/ADR-RES ovarian and 97% with T-47D breast.

For the molecule `CN(C)c1ccc(Cc2ccc(N(C)C)cc2Cl)c(Cl)c1`, the growth in the test on RPMI-8226 leukemia was 81.1%; with OVCAR-8 ovarian it was 101%; with OVCAR-5 ovarian, 99.6%; in the test on OVCAR-4 ovarian it was 78.6%; in the test on SK-OV-3 ovarian it was 103%; in the test on IGROV1 ovarian, 90.7%. Also, the growth with OVCAR-3 ovarian is 94.9%; in the test with NCI/ADR-RES ovarian it was 101%; in the test on T-47D breast, 87.1%.

Turning to `CN(C)CCN=c1nc2c(c(N)n1-c1ccccc1)c(=S)n(-c1ccccc1)c(=S)n2-c1ccccc1`, the growth in the test with RPMI-8226 leukemia was -4.61% (active); with OVCAR-8 ovarian it was 33.6%; with OVCAR-5 ovarian it was 63.1%; with OVCAR-4 ovarian, 41.7%; in the test on SK-OV-3 ovarian, 76.3%; with IGROV1 ovarian it was 36.3%. For the same molecule, the growth is -48.7% (active) in the test with OVCAR-3 ovarian, 12.3% with HS 578T breast and -19.4% (active) in the test with T-47D breast.

Regarding `COc1cc(/C(=C2/O[C@@H]([C@H]3COC(C)(C)O3)[C@H]3OC(C)(C)O[C@@H]23)c2ccc3ccccc3c2)cc(OC)c1OC`, the growth in the test on RPMI-8226 leukemia was 36.8%; with OVCAR-8 ovarian, 18.9%; with OVCAR-5 ovarian, 38.2%; in the test with OVCAR-4 ovarian, 25.7%; in the test with SK-OV-3 ovarian, 51.4%; in the test on IGROV1 ovarian, 21.4%. Also, the growth in the test with OVCAR-3 ovarian is -6.76% (active); in the test on NCI/ADR-RES ovarian, 25.9%.

On to `COc1ccc(S(=O)(=O)NCCCNc2nccc(-c3c(-c4ccc(F)cc4)nc4sccn34)n2)cc1`, for which the growth is 47.8% in the test on RPMI-8226 leukemia; 41.9% in the test with OVCAR-8 ovarian; 92.6% in the test on OVCAR-5 ovarian; 77.3% in the test with OVCAR-4 ovarian; 74.5% with SK-OV-3 ovarian; 30.2% with IGROV1 ovarian. Further, the results for the growth with OVCAR-3 ovarian, with NCI/ADR-RES ovarian and in the test on T-47D breast were 74.9%, 53.3% and 24.2%, respectively.
